Assay outcomes deposited in PubChem by several laboratories.
GDH-TPI counter-1 – GDH-TPI coupled enzyme inhibition counter-screen; inhibition, % at 4.8 µM; GDH-TPI coupled enzyme counterscreen, NADH absorbance; 360,000 compounds, 1.2% hits;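 further: 0% = DMSO wells and 100% = wells lacking the enzyme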
RecA splice inh – Mtb RecA intein splicing inhibition; P9WHJ3; cell-free RecA intein splicing, fluorescence; inhibition, % (concentration not given with the values); 290,000 compounds, 0.75% hits; AID 2221; in the data active means inhibition above about 30%;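 further: 0% = vehicle wells and 100% = reference inhibitor control wells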
Target sequence (P9WHJ3 whole entry, looked up, canonical isoform): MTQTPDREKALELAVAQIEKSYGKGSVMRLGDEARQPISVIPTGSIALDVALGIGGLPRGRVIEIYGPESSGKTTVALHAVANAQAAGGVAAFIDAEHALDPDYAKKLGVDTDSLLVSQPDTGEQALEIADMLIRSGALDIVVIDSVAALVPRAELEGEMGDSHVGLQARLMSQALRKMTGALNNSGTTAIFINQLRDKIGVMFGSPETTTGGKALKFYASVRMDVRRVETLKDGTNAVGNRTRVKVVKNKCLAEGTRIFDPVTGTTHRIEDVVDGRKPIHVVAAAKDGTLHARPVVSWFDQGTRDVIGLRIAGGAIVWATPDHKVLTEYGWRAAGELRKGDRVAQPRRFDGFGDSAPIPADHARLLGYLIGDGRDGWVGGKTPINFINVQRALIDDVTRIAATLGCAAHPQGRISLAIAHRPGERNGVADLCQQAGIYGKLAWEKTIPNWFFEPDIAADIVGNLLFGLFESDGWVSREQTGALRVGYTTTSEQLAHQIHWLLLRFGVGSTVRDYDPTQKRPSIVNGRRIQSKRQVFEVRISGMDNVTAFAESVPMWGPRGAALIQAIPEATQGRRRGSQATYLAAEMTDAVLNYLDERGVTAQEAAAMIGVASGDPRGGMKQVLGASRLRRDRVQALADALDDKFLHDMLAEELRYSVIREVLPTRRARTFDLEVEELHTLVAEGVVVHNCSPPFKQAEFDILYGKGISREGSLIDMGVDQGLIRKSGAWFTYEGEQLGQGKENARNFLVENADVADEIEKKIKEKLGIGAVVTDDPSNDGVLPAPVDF
FBA Mtb inh – inhibits M. tuberculosis FBA enzyme. 360,000 compounds, 2.3% hits. P9WQA3. inhibition, % at 1 µM. purified M. tuberculosis FBA, fluorescence read-out; in the data active means inhibition above about 27%;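 further: 0% = vehicle and 100% = reference inhibitor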
CCHF vOTU inh-1 – CCHFV vOTU protease inhibition | inhibition, % at 11.5 µM | Pep-AMC fluorescence | 370,000 compounds, 0.55% hits; further: 0% = vehicle wells with enzyme and 100% = no enzyme wells
GFP chromo cs – counter-screen: blocks GFP chromophore formation; shares compounds with RecA splice inh; cell-free GFP chromophore formation, fluorescence; EC50, µM; 2,100 compounds, 83% hits; call rule not given here
Mtb FBA confirm – confirmation of M. tuberculosis fructose-bisphosphate aldolase inhibitors | shares compounds with FBA Mtb inh | purified M. tuberculosis FBA, fluorescence read-out | inhibition, % at 1 µM | 5,600 compounds, 78% hits | AID 651616; in the data active means inhibition above about 27%;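 further: 0% = vehicle wells and 100% = reference inhibitor wells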
GDH-TPI counter-2 – counter-screen for M. tuberculosis FBA inhibitors: GDH-TPI coupled enzyme inhibition | inhibition, % at 1 µM | GDH-TPI coupled enzyme counterscreen, fluorescence | shares compounds with FBA Mtb inh | 5,600 compounds, 81% hits; in the data active means inhibition above about 10%
CCHF vOTU inh-2 – CCHFV vOTU protease inhibition, confirmation | 1,900 compounds, 17% hits | shares compounds with CCHF vOTU inh-1 | Recombinant CCHFV vOTU, Pep-AMC fluorescence | inhibition, % at 11.5 µM | AID 686976
The depositor's hits bear a star; . = not tested or not shown; + = active, no number. In the library only some 4.2% were active in any assay of this set; here they are far more common. Unless noted, no stated cut-off is given here; in the data, active means inhibition above about 30%; inactive means the rest.

SMILES	GDH-TPI counter-1	RecA splice inh	FBA Mtb inh	CCHF vOTU inh-1	GFP chromo cs	CCHF vOTU inh-2	others
CCN(CC)C(CNC(=O)c1cc(=O)[nH]c2ccccc12)c1ccccc1Cl (centres undefined)	9.1	0.1	-1.0	10.2	.	.
COCCNc1nc2cc(-c3ccc(C)cc3)sc2c(=O)n1C	8.4	.	7.6	1.1	.	.
Cn1c(C(C#N)C(=O)Cc2cccc3ccccc23)nc2ccccc21 (centres undefined)	6.9	-1.3	0.2	3.1	.	.
CCc1ccc(S(=O)(=O)Nc2cc(SCC(=O)O)c(O)c3ccccc23)cc1	7.6	93.8*	1.9	114.1*	0.703*	100.7*
COc1ccc(-c2c(C)oc3c(CN4CCOCC4)c(O)ccc3c2=O)cc1OC	8.6	-0.6	17.6	-25.2	.	.
Cc1nn(S(=O)(=O)c2cccc([N+](=O)[O-])c2)c(C)c1S(=O)(=O)N1CCOCC1	0.0	-0.5	1.4	12.6	.	.
COc1cc(/C=C/C(=O)OCC(=O)Nc2ccc(S(N)(=O)=O)cc2)ccc1O	27.9	-1.5	2.5	-8.8	.	.
Cc1nnc(N/N=C/c2ccccc2O)n1N	0.3	75.2*	-9.7	97.0*	12.2*	-4.0
COc1ccc(C(=O)N/N=C/c2ccc(OC)c(CN3CCc4cc(OC)c(OC)cc4C3C)c2)cc1 (centres undefined)	5.9	-2.9	0.3	-4.5	.	.
COc1ccccc1N1CCN(CC(=O)c2c(C)[nH]c3cc(C)ccc23)CC1	0.0	8.7	-3.6	1.8	>38	.
Cc1nnc(N/N=C\c2ccc(-c3ccccc3[N+](=O)[O-])o2)n1N	5.2	50.5*	-27.4	101.2*	39.3*	6.8
COc1cc(Br)c(C(=O)c2nccc3cc(OC)c(OC)cc23)cc1OC	11.8	84.4*	-0.8	111.0*	0.75*	90.0*
CN1c2cccc3cccc(c23)N(C)C1(C)C	15.9	-5.4	71.7*	-97.9	.	.	Mtb FBA confirm=0.5;GDH-TPI counter-2=4.4
O=c1c2ccccc2nc(/C=C/c2ccccc2)n1-c1ccccc1O	16.4	-2.1	1.9	-5.6	.	.
CCOc1ccc(S(=O)(=O)Nc2cc(SCC(=O)O)c(O)c3ccccc23)cc1	9.4	96.3*	1.8	100.6*	8.86*	76.9*
COC(=O)C1CCN(C(=O)c2cc(-c3ccc(Cl)s3)nc3ccccc23)CC1	15.3	.	67.8*	-62.9	.	.	Mtb FBA confirm=146.8*;GDH-TPI counter-2=139.4*
CCCn1c(SCC(=O)Nc2c(C)cccc2CC)nnc1C(C)C	3.9	-0.4	38.8*	-3.6	.	.	Mtb FBA confirm=117.7*;GDH-TPI counter-2=110.7*
COc1ccccc1C1N(c2ccc(Cl)cc2)C(=O)C2CCCN21 (centres undefined)	-1.9	0.7	2.2	-4.4	.	.
CCOC(=O)Nc1cccc2ccccc12	-5.7	1.8	7.2	-8.2	.	.
COc1cccc(C(=O)Nc2ccc(-c3nc4ccccc4o3)c(O)c2)c1	33.1*	0.9	43.2*	-222.5	.	.	Mtb FBA confirm=46.2*;GDH-TPI counter-2=33.0*
N#CC1=C(N)Oc2c(ccc3cccnc23)C1c1cccnc1 (centres undefined)	13.6	-0.7	40.8*	-12.5	.	.	Mtb FBA confirm=-0.5;GDH-TPI counter-2=-9.4
CCOc1cc(/C=C2\C(=O)N(CCC#N)N=C2C)ccc1OCC(N)=O	0.3	88.3*	-6.4	43.7*	9.29*	-24.4
COCCN(C(=O)C1CCN(C(=O)c2ccccc2C)CC1)c1c(N)n(CC(C)C)c(=O)[nH]c1=O	6.6	.	2.4	0.5	.	.
COc1ccc(N(CC(C)C)S(=O)(=O)c2nnc(NC(=O)c3ccco3)s2)cc1	19.2	3.8	2.4	21.5	.	.
COC(=O)[C@]12C[C@H](CC(=O)NCc3cccs3)C(=O)N(Cc3ccco3)C1=C[C@H](C1CCCC1)O[C@@H]2C	.	.	.	9.1	.	.
SMILES	GDH-TPI counter-1	RecA splice inh	FBA Mtb inh	CCHF vOTU inh-1	GFP chromo cs	CCHF vOTU inh-2	others
O=C(C1CCCO1)N1CCN(C2=Nc3ccccc3Sc3ccccc32)CC1 (centres undefined)	.	.	.	13.5	.	.
Cc1ccc(-c2cn3c(n2)SCC3)cc1	1.9	1.3	3.2	-3.9	.	.
COc1ccc2cc3cc(C(=O)N4CCN(Cc5ccc6c(c5)OCO6)CC4)oc3nc2c1	46.1*	0.0	59.0*	-20.7	.	.	Mtb FBA confirm=+;GDH-TPI counter-2=+
Nc1scc2c(C(=O)N/N=C/c3ccc(Cl)cc3)nn(-c3ccccc3)c(=O)c12	9.1	63.2*	-3.3	35.6*	16.2*	63.8*
NS(=O)(=O)c1ccc(N=Nc2ccc(=O)[nH]c2O)cc1	2.2	72.6*	-25.0	32.4*	10*	20.5
CN(c1ccccc1)S(=O)(=O)c1ccc(C(=O)NCc2ccc(F)cc2)cc1	0.6	.	1.8	-0.9	.	.
